# Source: PubChem BioAssay (Tox21)
# Several values for one entry are separate records, joined by “and”; a condition that tells them apart may be missing. Equal entries are not always repeated. Inconclusive results are not listed. Where a call stands in place of a potency, no number is given. More than one record can exist for a structure, and the calls need not agree. Activity calls are given as the source filed them. Calls follow the shape of the dose curve; as a rule, active = well fitted curve in the direction sought with a large enough effect in the repeat runs; inconclusive = weak or mixed curves; inactive = no such curve, though single readings can be large; an effect the other way counts as inactive or inconclusive.
# How the values were obtained:
# [1] = qHTS RealTime-Glo MT Cell Viability Assay in HEK293 cells - 0 hour (AID 1224880); also: top concentration of the series differs between compounds; nearly all actives have a fitted effect of over 45% in size
# How it was run: (§1)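 600 cells/well were plated with the nonlytic NanoLuc/prosubstrate reagent, pre-incubated 5 h, then given 23 nL of compound in DMSO. Incubation at 37 C for 40 h, with luminescence from viable-cell-reduced substrate read repeatedly from 0 h.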
# [2] = A CellTox Green Cytotoxicity Assay to monitor cytotoxicity in HEK293 cells - 32 hour (AID 1224881); also: nearly all actives have a fitted effect of over 40% in size; also: potency is read from the fitted curve at half-maximal effect
# How it was run: (§2)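 HEK293 cells, 600/well, were preincubated 5 hours and then exposed to compounds at 37 C for up to 40 hours. A cell-impermeant cyanine dye staining dead-cell DNA was read by fluorescence at 0, 8, 16, 24, 32 and 40 h time points.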
# [3] = A CellTox Green Cytotoxicity Assay to monitor cytotoxicity in HepG2 cells - 0 hour (AID 1224882); also: nearly all actives have a fitted effect of over 35% in size; also: potency is read from the fitted curve at half-maximal effect
# How it was run: (§3)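 HepG2 cells, 600/well, preincubated 5 h with CellTox Green dye, then exposed to Tox21 compounds in DMSO at 37 C for up to 40 h. Dead-cell DNA fluorescence read at the indicated time point.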
# [4] = A CellTox Green Cytotoxicity Assay to monitor cytotoxicity in HepG2 cells - 32 hour (AID 1224883); also: nearly all actives have a fitted effect of over 50% in size; also: potency is read from the fitted curve at half-maximal effect
# How it was run: as §3
# [5] = A CellTox Green Cytotoxicity Assay to monitor cytotoxicity in HEK293 cells - 8 hour (AID 1224884); also: nearly all actives have a fitted effect of over 35% in size; also: potency is read from the fitted curve at half-maximal effect
# How it was run: as §2
# [6] = qHTS RealTime-Glo MT Cell Viability Assay in HepG2 cells - 16 hour (AID 1224885); also: nearly all actives have a fitted effect of over 50% in size; also: potency is read from the fitted curve at half-maximal effect
# How it was run: (§4)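 Real-time, nonlytic viability: 600 HepG2 cells/well mixed with NanoLuc enzyme plus prosubstrate; 5 h settle, compound (DMSO) added by pintool; luminescence monitored over 40 h at 37 C.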
# [7] = qHTS RealTime-Glo MT Cell Viability Assay in HEK293 cells - 24 hour (AID 1224886); also: nearly all actives have a fitted effect of over 50% in size; also: potency is read from the fitted curve at half-maximal effect
# How it was run: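 Cells + reagent dispensed (600 cells/well, HEK293) → 5 h at 37 C/5% CO2 → 23 nL compound in DMSO pinned → 40 h at 37 C → luminescence read at 0, 8, 16, 24, 32, 40 h.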
# [8] = qHTS RealTime-Glo MT Cell Viability Assay in HEK293 cells - 8 hour (AID 1224887); also: nearly all actives have a fitted effect of over 50% in size; also: potency is read from the fitted curve at half-maximal effect
# How it was run: as §1
# [9] = A CellTox Green Cytotoxicity Assay to monitor cytotoxicity in HEK293 cells - 16 hour (AID 1224888); also: nearly all actives have a fitted effect of over 35% in size; also: potency is read from the fitted curve at half-maximal effect
# How it was run: as §2
# [10] = qHTS RealTime-Glo MT Cell Viability Assay in HepG2 cells - 0 hour (AID 1224889); also: nearly all actives have a fitted effect of over 50% in size
# How it was run: as §4
Compound,Potency [1],Potency [2],Potency [3],Potency [4],Potency [5],Potency [6],Potency [7],Potency [8],Potency [9],Potency [10]
Clc1nc(Cl)c(Cl)c(Cl)c1Cl,inactive,inactive,inactive,inactive,inactive,inactive,inactive,inactive,inactive,inactive
Nc1ccc(Cl)cc1Cl,inactive,inactive,inactive,inactive,inactive,inactive,inactive,inactive,inactive,inactive
CC(C)=CCC/C(C)=C\CO,inactive,inactive,inactive,inactive,inactive,inactive,inactive,inactive,inactive,inactive
C=C(C)C(=O)OCCOC(=O)C(=C)C,inactive,inactive,inactive,inactive,inactive,inactive,inactive,inactive,inactive,inactive
Cc1c(OCC(F)(F)F)ccnc1CS(=O)c1nc2ccccc2[nH]1 (stereo not given),inactive,inactive,inactive,inactive,inactive,inactive,19.5 µM (active) and 19 µM (active),21.9 µM (active) and 23.9 µM (active),inactive,inactive
Cc1c(C(N)=O)cc([N+](=O)[O-])cc1[N+](=O)[O-],inactive,inactive,inactive,inactive,inactive,inactive,inactive,inactive,inactive,inactive
CC(C)OC=O,inactive,inactive,inactive,inactive,inactive,inactive,inactive,inactive,inactive,inactive
NC=O,inactive,inactive,inactive,inactive,inactive,inactive,inactive,inactive,inactive,inactive
O=C(OCc1ccccc1)c1ccccc1O,inactive,inactive,inactive,inactive,inactive,inactive,inactive,inactive,inactive,inactive
O=S(=O)(O)c1ccc(O)cc1,inactive,inactive,inactive,inactive,inactive,inactive,inactive,inactive,inactive,inactive
Cc1ncc[nH]1,inactive,inactive,inactive,inactive,inactive,inactive,inactive,inactive,inactive,inactive
CCC(C)(O)CCCC(C)C (stereo not given),inactive,inactive,inactive,inactive,inactive,inactive,inactive,inactive,inactive,inactive
CCCc1c(OCCCCc2nn[nH]n2)ccc(C(C)=O)c1O,inactive,inactive,inactive,inactive,inactive,inactive,inactive,inactive,inactive,inactive
Cc1cc2nc3c(=O)[nH]c(=O)nc-3n(C[C@H](O)[C@H](O)[C@H](O)CO)c2cc1C,inactive,48.5 µM (active) and 45.5 µM (active) and 11.7 µM (active),43.2 µM (active) and 40.5 µM (active) and 11.7 µM (active),43.2 µM (active) and 40.5 µM (active) and 11.7 µM (active),43.2 µM (active) and 40.5 µM (active) and 11.7 µM (active),inactive,inactive,inactive,43.2 µM (active) and 40.5 µM (active) and 11.7 µM (active),inactive
c1ccc2sc(SSN3CCOCC3)nc2c1,inactive,38.8 µM (active) and 54.9 µM (active),inactive,54.8 µM (active) and 54.9 µM (active),inactive,54.9 µM (active),38.8 µM (active) and 49 µM (active),48.9 µM (active),inactive,inactive
CN(C)CCN(Cc1cccs1)c1ccccn1,inactive,inactive,inactive,inactive,inactive,inactive,inactive,inactive,inactive,inactive
Nc1ccc(S(=O)(=O)Nc2cnc3ccccc3n2)cc1,inactive,inactive,inactive,inactive,inactive,inactive,inactive,inactive,inactive,inactive
Cc1ccc(C(=O)c2cc(O)c(O)c([N+](=O)[O-])c2)cc1,inactive,inactive,inactive,inactive,inactive,inactive,inactive,inactive,inactive,inactive
COc1ccc(OC)c(C(O)CNC(=O)CN)c1 (stereo not given),inactive,inactive,inactive,inactive,inactive,inactive,inactive,inactive,inactive,inactive
O=C(O)c1ccccc1Nc1cccc(C(F)(F)F)c1,inactive,inactive,inactive,inactive,inactive,inactive,inactive,inactive,inactive,inactive
c1ccc2c(c1)c1cccc3ccc4cccc2c4c31,inactive,inactive,inactive,inactive,inactive,inactive,inactive and 19.5 µM (active),inactive,inactive,inactive
c1ccc2c(c1)Oc1ccccc1S2,inactive,49.8 µM (active) and inactive,inactive,inactive,inactive,inactive,inactive,inactive,inactive,inactive

Compound,Potency [1],Potency [2],Potency [3],Potency [4],Potency [5],Potency [6],Potency [7],Potency [8],Potency [9],Potency [10]
C=C(C)C1CC=C(C)CC1 (stereo not given),inactive,inactive,inactive,inactive,inactive,inactive,inactive,inactive,inactive,inactive
Nc1ccc(Nc2ccccc2)cc1,inactive,inactive,inactive,inactive,inactive,inactive,48.5 µM (active),21.6 µM (active) and 21.9 µM (active),inactive,inactive
CCOC(=O)C(C#N)=C(c1ccccc1)c1ccccc1,inactive,inactive,inactive,inactive,inactive,inactive,inactive,inactive,inactive,inactive
Nc1ncnc2nc[nH]c12,inactive,inactive,inactive,inactive,inactive,inactive,inactive,inactive,inactive,inactive
CCCC(=O)O,inactive,inactive,inactive,inactive,inactive,inactive,inactive,inactive,inactive,inactive
Cc1ccc(C)c(O)c1C,inactive,inactive,inactive,inactive,inactive,inactive,inactive,inactive,inactive,inactive
CCCCC(CC)COCC1CO1 (stereo not given),inactive,inactive,inactive,inactive,inactive,inactive,inactive,inactive,inactive,inactive
O=Cc1ccccc1O,inactive,inactive,inactive,inactive,inactive,inactive,inactive,inactive,inactive,inactive
CC1=CCC(C(C)(C)O)CC1 (stereo not given),inactive,inactive,inactive,inactive and 21.9 µM (active),inactive and 17.4 µM (active),inactive,inactive,inactive,inactive,inactive
CC(C)OB(OC(C)C)OC(C)C,inactive,inactive,inactive,inactive,inactive,inactive,inactive,inactive,inactive,inactive
c1ccc2cc(Nc3ccc(Nc4ccc5ccccc5c4)cc3)ccc2c1,inactive,inactive,inactive,inactive,inactive,inactive,inactive,inactive,inactive,inactive
COC(C)COC(C)COC(C)CO (stereo not given),inactive,inactive,inactive,inactive,inactive,inactive,inactive,inactive,inactive,inactive
CN(C)c1nc(N(C)C)nc(N(C)C)n1,inactive,inactive,inactive,inactive,inactive,inactive,inactive,inactive,inactive,inactive
Cc1cccc(N(C)C(=S)Oc2ccc3ccccc3c2)c1,inactive,inactive,inactive,inactive,inactive,inactive,inactive,inactive,inactive,inactive
Brc1cc(Oc2cc(Br)c(Br)c(Br)c2Br)c(Br)c(Br)c1Br,inactive,inactive,inactive,inactive,inactive,inactive,inactive,inactive,inactive,inactive
Cc1cccc([N+](=O)[O-])c1C,inactive,inactive,inactive,inactive,inactive,inactive,inactive,inactive,inactive,inactive
CN(C)C(=N)N=C(N)N,inactive,inactive,inactive,inactive,inactive,inactive,inactive,inactive,inactive,inactive
O=C(Nc1ccc([N+](=O)[O-])cc1Cl)c1cc(Cl)ccc1O,inactive,38.9 µM (active),inactive,4.9 µM (active) and 2.93 µM (active),inactive,inactive,5.49 µM (active) and 1.04 µM (active),inactive,inactive,inactive
O=C(/C=C/c1ccccc1)OCc1ccccc1,inactive,,inactive,inactive,inactive,inactive,inactive,inactive,inactive,inactive
CC1=CC2C3CC(C=C3C)C2C1 (stereo not given),inactive,inactive and 38.9 µM (active),inactive and 27.5 µM (active),inactive and 24.5 µM (active),inactive and 43.6 µM (active),inactive,inactive,inactive,,inactive
CC(=O)O[C@]1(C(C)=O)CC[C@H]2[C@@H]3C=C(Cl)C4=CC(=O)[C@@H]5C[C@@H]5[C@]4(C)[C@H]3CC[C@@]21C,inactive,inactive,inactive,inactive,inactive,,21.9 µM (active),inactive,inactive,inactive
CCCCc1oc2ccccc2c1C(=O)c1cc(I)c(OCCN(CC)CC)c(I)c1,inactive,44 µM (active),inactive,34.9 µM (active) and 26.8 µM (active),inactive,39.2 µM (active),34.9 µM (active) and 23.9 µM (active),,,inactive
